Measured values taken from PubChem BioAssay (NCI).
The panel holds about 83,000 compounds, 20% with a hit somewhere; the sample as a whole holds those more often.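 Interpretation: 100, growth as untreated; towards 0, rising growth inhibition; 0, no net growth; 0 to -100, cell death. Compounds scoring below 10 were considered active.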 Calls of active or inactive are those of the source.

System: NCI/ADR-RES ovarian
Test: NCI-60 one-dose screen, 48 h (100 = growth as untreated, 0 = no growth, -100 = all killed)
Settings: 10 µM unless noted

Q: Which growth does the source give for `C#C[C@]1(O)CC[C@H]2[C@@H]3CC=C4c5sc(Nc6cccc(C)n6)nc5CC[C@]4(C)[C@H]3CC[C@@]21C` here?
A: The growth was 38.5% (inactive).

Q: For `Clc1ccc(-c2csc(N/N=C/c3nc4ccccc4n3C3CC3)n2)cc1`, which growth is on record?
A: The growth was 102% (inactive).

Q: Which growth does the source give for `O=C(NNc1nc2cc(F)c(F)cc2n2cccc12)c1ccncn1` here?
A: Its growth is 5.95% (active).

Q: With `CCn1c2ccc(/C=N/NS(=O)(=O)CCN(C)C)cc2c2cc(/C=N/NS(=O)(=O)CCN(C)C)ccc21` as the compound, how does the growth read?
A: The growth was 98.1% (inactive).

Q: How did the growth turn out when `COc1ccc(-c2nnc(/N=C3/C(=O)Nc4ccc(Br)cc43)o2)cc1` was run?
A: Its growth is 102% (inactive).

Q: `O=C(CCCCCCN1CC(=O)N2[C@@H](c3ccc(Cl)c(F)c3)c3[nH]c4ccccc4c3C[C@H]2C1=O)NO` was tested. Which growth did it give?
A: The growth was 101% (inactive).

Q: Which growth does the source give for `O=C(N/N=C\c1ccc(Cl)cc1)c1ccc2nc(-c3ccc(Br)cc3)[nH]c2c1` here?
A: Its growth is 35.7% (inactive).

Q: With `O=C1CSC(=O)N1Cc1cc2ccccc2nc1Cl` as the compound, how does the growth read?
A: The growth was 105% (inactive).

Q: Which growth does the source give for `CCCCSc1nnc(-c2ccc(-c3ccc(Cl)cc3)nc2C)o1` here?
A: Its growth is 99.8% (inactive).

Q: With `COc1ccc(/C=N\NC(=O)c2ccc3nc(-c4ccc(Br)cc4)[nH]c3c2)cc1` as the compound, how does the growth read?
A: Its growth is 75.2% (inactive).

Q: `NS(=O)(=O)c1ccc(Nc2nc(N/N=C/c3ccc([N+](=O)[O-])cc3)nc(Nc3ccccc3)n2)cc1` was tested. Which growth did it give?
A: Its growth is 93.3% (inactive).

Q: `COc1cc(NC2=C(Cl)C(=O)c3nc(C)ccc3C2=O)cc(OC)c1` was tested. Which growth did it give?
A: Its growth is -1.26% (active).

Q: How did the growth turn out when `Cc1ccc(/C=C/CC(=O)Nc2ccc(C(=O)Nc3ccc(F)cc3N)cc2)cn1` was run?
A: The growth was 90% (inactive).

Q: How did the growth turn out when `O=C(c1ccc(O)cc1)[C@@H]1[C@@H]2CCCN2[C@@]2(C(=O)N(C(=O)c3ccc(F)cc3)c3ccccc32)[C@H]1c1ccc(F)cc1` was run?
A: Its growth is 98.8% (inactive).
